DTT redox prof: compounds producing H2O2 with reducing agent – biochemical, NIH compound library profiling, artefact control for MLSCN library redox annotation, primary screen. DTT-dependent redox cycling H2O2, phenol red/HRP absorbance; 100% = 100 µM peroxide control, 0% = buffer. activation, % at 10 µM. 200,000 compounds, 0.03% hits;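 active = activation of at least 50% relative to the plate's high and low controls in the primary single-dose screen; inactive = activation below 50%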;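 note: compound incubated with DTT at 0.8 mM final as the reducing agent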
WT yeast gro inh: growth inhibition of WT yeast, mitochondrial fusion screen | mitochondrial fusion phenotypic screen, WT strain | AID 1362 | inhibition, % at 10 µM | 190,000 compounds, 2.1% hits; in the data active = inhibition above about 58%; tested in S. cerevisiae
PERK inh: human PERK inhibition, primary cell-based screen; Q9NZJ5; CHO PERK-DD fusion, SEAP luminescence translation reporter; inhibition, % at 5.6 µM; 220,000 compounds, 0.17% hits; AID 1416;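 active = inhibition above the mean inhibition of all tested compounds plus 3 SD, set separately per screening campaign, cut at about 2.9% in these data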;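 note: PERK kinase domain activated by AP20187 dimerizer at 100 nM; 0% = DMSO with dimerizer and 100% = rapamycin at 8.4 µM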
zVAD death inh: L929 zVAD cell death inhibition; viability rescue, % at 10 µM; L929 zVAD necroptosis rescue, ATP luminescence, 24 h; with zVAD 60 µM; 220,000 compounds, 0.38% hits;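 active = activation, scaled between plate controls, above about 75%, limit read from the data; inactive = activation under that limit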;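 note: 0% = zVAD with DMSO and 100% = DMSO alone without zVAD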
TNF death inh: blocks TNF-alpha induced death of Jurkat FADD-/- cells; Jurkat FADD-/- TNF necroptosis rescue, ATP luminescence, 24 h; 0 = TNF only, 100 = no-TNF cells; activation (protection from cell death), % at 10 µM; 220,000 compounds, 0.068% hits; AID 463075;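 active = activation, meaning protection from cell death, of at least 50% relative to plate controls; inactive = activation below 50%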;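 note: necroptosis triggered by 40 ng/mL TNF-alpha added together with compound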
PKD1 kinase inh: blocks activity of human protein kinase D1. PKD1 kinase fluorescence polarization assay. Q15139. 200,000 compounds, 0.056% hits. AID 797. inhibition, % (no concentration beside the values); in the data active = inhibition above about 50%
Starred values were filed as active, the others as inactive; nt = not tested or not shown. Shown are actives, neighbours in structure and some others; about 2.4% of the full set was active somewhere.

SMILES | DTT redox prof | WT yeast gro inh | PERK inh | zVAD death inh | TNF death inh | PKD1 kinase inh
C(=N\n1cnnc1)/c1cccc(OCCOc2ccccc2)c1 | -3 | 19 | 0 | 0 | 0 | 1
CC1=CC(=C2N=C(c3ccccc3)OC2=O)C=C(C)O1 | 1 | nt | 2.9* | 0 | -3 | 2
COC(=O)c1sc(S(=O)(=O)N2CCC(C(=O)O)CC2)c(C(=O)OC)c1C | 0 | 1 | 1 | 83* | 0 | 0
CCOC(=O)c1c(N)sc(C(O)(C(F)(F)F)C(F)(F)F)c1-c1ccc(F)cc1 | 2 | -12 | 0 | 0 | 0 | -2
CCOC(=O)N=Nc1c2ccccc2c2nc3no[nH]c3nc12 | -2 | 96* | 1 | -4 | -14 | -3
CC(=O)Nc1cccc(NC(=O)Nc2cccc(Cl)c2C)c1 | 3 | 2 | 0 | 1 | 0 | 2
CCCCCc1ccc(OCCCC[n+]2cccc(C)c2)c(CCCCC)c1 | 0 | 85 | 1 | 4 | -11 | 2
O=C(c1cc(-c2ccncc2)nc2ccccc12)N1CCN(c2ccccn2)CC1 | -2 | 26 | -1 | 2 | -8 | -12
O=C(Nc1ccc(Cl)cc1)N1CCC(c2nc(-c3ccccc3Cl)no2)CC1 | 0 | 64* | 0 | 0 | 0 | -10
CN(C)c1ccc(S(=O)(=O)N2CCCCC2)cc1NC(=O)COc1ccccc1F | nt | nt | 0 | 2 | 2 | nt
Cn1nc(C(F)(F)F)c2cc(C(=O)Nc3ccc(Cl)cc3)sc21 | 1 | 74* | 1 | 0 | -3 | 5
COc1ccc2[nH]c3c(NCCC4=CCCCC4)ncnc3c2c1 | 0 | 84* | 2 | 2 | -5 | 0
CC(C)(C)NC(=O)C12CC3CC(CC(Cl)(C3)C1)C2 | 0 | 1 | 1 | 3 | 0 | 2
Cc1cc(C(=O)Nn2c(-c3ccc(Br)cc3)nc3ccccc3c2=O)ccc1[N+](=O)[O-] | 0 | 68* | 1 | 2 | 1 | -1
O=[N+]([O-])c1ccc(Nc2ccccc2)nc1 | 0 | -35 | 2 | 24 | 90* | 8
O=C(NNc1nc2ccccc2s1)C1CC1 | -3 | -7 | 3.6* | 0 | -1 | 0
CN1C2CCC1/C(=C\c1ccccc1F)C(=O)/C2=C/c1ccccc1F | 1 | -16 | 0 | nt | -4 | -8
CCOc1cccc2sc(N(CCN(C)C)C(=O)c3ccc(Br)s3)nc12 | 0 | 1 | 0 | 1 | 2 | 4
COc1ccc(C(=O)Oc2cc(/C=N/NC(N)=S)ccc2OC)cc1 | -4 | 55 | 0 | 0 | -6 | -2
CCOC(=O)N1CCN(C(=O)CN(Cc2ccc(Cl)cc2)S(=O)(=O)c2ccc(C)cc2)CC1 | 0 | 15 | -1 | 0 | -1 | 1
Cc1cccc(/C=N/n2c(C)nnc2C)c1 | 0 | 5 | 3.1* | 0 | -1 | -9
COc1ccc(-n2c(-c3ccc(Br)cc3)c[n+]3c2SC(C)C3)cc1 (stereo not drawn) | -1 | 15 | 0 | 0 | -3 | -5
Cc1cc(/C=N/NC(N)=S)c(C)n1-c1ccc(Cl)c(Cl)c1 | 1 | 63 | -1 | 0 | -6 | -7
CCCn1c(N)cc(=O)n(CCC)c1=O | -2 | -6 | 0 | 0 | 0 | -10
O=c1c(C=Nc2cccc(C(F)(F)F)c2)c[nH]n1-c1cccc(Cl)n1 | 2 | -4 | 4.3* | 0 | -4 | 1
SMILES | DTT redox prof | WT yeast gro inh | PERK inh | zVAD death inh | TNF death inh | PKD1 kinase inh
CCOC(=O)c1cnc(-n2nc(C)cc2C)nc1NCCc1ccccc1 | 0 | 74* | -1 | 0 | -5 | -3
O=C(O)CSc1ncnc2scc(-c3ccc(Br)cc3)c12 | nt | nt | 3.6* | 0 | 0 | nt
COc1ccccc1CNC(=O)C(=O)NCC(c1ccco1)N1CCOCC1 (stereo not drawn) | -1 | 3 | -1 | 1 | 1 | -6
CCc1ccc(NC(=O)CSc2nc3ccccc3c(=O)n2CCCN2CCC(C)CC2)cc1 | 0 | 79* | 1 | 8 | -3 | 1
Cc1ccc(C)c(NC(=S)NC2CC3CCC(C2)N3Cc2ccco2)c1 (stereo not drawn) | -3 | 5 | 1 | 0 | -7 | 3
O=C(C1=C[C@H](C2CCCCC2)C[C@H](OCc2ccc(CO)cc2)O1)N1CCN(Cc2ccccc2)CC1 | 2 | 72* | 0 | 1 | 1 | -4
C=C(C)CNC(=S)N1CCN(C(c2ccccc2)c2ccccc2)CC1 | 1 | 55 | 1 | 2 | 2 | 5
Cc1ccc(S(=O)(=O)c2nc(Nc3ccccc3)sc2Cl)cc1 | 1 | 79* | 0 | 3 | -3 | -8
CC1C/C(=C/c2ccncc2)C(=O)/C(=C/c2ccncc2)C1 (stereo not drawn) | -1 | 77* | 0 | 2 | 6 | 7
OC(CSc1c(Cl)cccc1Cl)CN1CCN(c2ccccc2F)CC1 (stereo not drawn) | -4 | 66* | -1 | 1 | 0 | -5
COc1cccc2c1C(=O)c1c(O)c3c(c(O)c1C2=O)C[C@@](O)(C(C)=O)C[C@@H]3O[C@H]1C[C@H](N)[C@H](O)[C@H](C)O1 | 3 | 67* | -1 | 65 | -29 | 35
COc1cc(C2C=C(c3cccs3)Nc3ncnn32)cc(OC)c1OC (stereo not drawn) | -1 | 13 | 1 | 4 | 1 | 2
NC(=O)Cc1ccc(Nc2nnc(-c3ccccc3)c3ccccc23)cc1 | 1 | -7 | 1 | 0 | -2 | 0
CCCCn1c(-c2csc(C(C)C)c2)n[nH]c1=S | 0 | 65* | 0 | 0 | 1 | 1
Cc1cc(-c2n[nH]c(=S)n2/N=C/c2cccc(O)c2)n[nH]1 | nt | nt | 2 | 1 | 1 | nt
C(=N\NC1=Nc2cccc3cccc1c23)/c1ccccn1 | 0 | 68* | 0 | 1 | -4 | 2
O=C(NCCN1CCOCC1)c1ccc2c(c1)ncn2C1CCCCC1 | 0 | 3 | 0 | 88* | 0 | 10
Cc1cc(C)n(-c2ccccc2C#N)n1 | nt | nt | 1 | 0 | 0 | nt
O=c1c2c3c(sc2nc(NCCO)n1CCc1ccccc1)CCCCC3 | 0 | 70* | 0 | 5 | -1 | 1
Cc1cccc(NC(=S)NCCC(c2ccccc2)c2ccccc2)c1 | nt | 69* | 1 | 0 | -6 | 0

Screens: PubChem, several laboratories
